Sampled rows, rich in hits. Any-hit rate of the full collection: about 2.5%.
Efflux pump mplx – inhibitors of Candida antifungal efflux pumps expressed in yeast | AID 485275 | inhibition, % at 10 µM | S. cerevisiae Candida pump triplex, Nile Red efflux | 0.44% of 330,000 active;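 active = plate passing quality check with inhibition over a set limit, or well fluorescence over plate mean plus 4 SD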;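 also: Nile Red retained in pooled yeast measured as flow cytometry median fluorescence; higher means more Nile Red kept so more efflux inhibition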
SUMO Mot1 rescue – SUMOylation pathway inhibition by Mot1-301 growth rescue. S. cerevisiae Mot1-301 growth rescue, ATP luminescence, 38.5C; percent above DMSO median, 100 means doubled. growth rescue, % at 18.8 µM. 1% of 320,000 active;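 active = every valid replicate shows activation above 250% relative to neutral control wells; inactive = the rest, any valid replicate at or below 250%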
ATG4B inhibitor – blocks human ATG4B protease cleavage of LC3 substrate. inhibition, % at 8.33 µM. AID 504462. Q9Y4P1. ATG4B cleavage of LC3-PLA2, NBD-HPC fluorescence, 1 h. 0.51% of 340,000 active; in the data active = inhibition above about 40%
Target sequence (Q9Y4P1 whole entry, looked up): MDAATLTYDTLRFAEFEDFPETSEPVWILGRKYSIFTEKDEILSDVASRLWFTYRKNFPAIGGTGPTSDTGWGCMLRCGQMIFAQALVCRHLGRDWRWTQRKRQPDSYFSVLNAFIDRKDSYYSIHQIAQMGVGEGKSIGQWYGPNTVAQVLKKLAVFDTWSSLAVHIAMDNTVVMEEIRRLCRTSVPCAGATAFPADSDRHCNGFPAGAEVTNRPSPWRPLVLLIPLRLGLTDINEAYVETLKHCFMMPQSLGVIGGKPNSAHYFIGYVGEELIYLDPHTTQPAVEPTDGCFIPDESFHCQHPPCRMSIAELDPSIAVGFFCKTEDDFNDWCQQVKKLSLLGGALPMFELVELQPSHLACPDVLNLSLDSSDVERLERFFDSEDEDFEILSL
AI-2 QS modul – modulates the Vibrio harveyi AI-2 quorum sensing system | Vibrio harveyi JMH597 AI-2 luminescence/OD600 ratio, 9 h; active compounds read low; strain lacks LuxN and CqsS sensors; 0 = neutral-control median | activity change, % at 7.5 µM | 0.4% of 300,000 active; in the data active = activity change below about -75%, passing the limit was not always enough;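 also: luminescence divided by OD600 gain over 9 h not by final OD600 alone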
V-ATPase pH – alters yeast V-ATPase proton transport | AID 504577 | S. cerevisiae, pHLuorin cytosolic pH fluorescence | 0.37% of 350,000 active | response, % at 10 µM; in the data active = response mostly above about 7.3%, no sharp cut-off; inactive = mostly below about 5.4%; also: actives read high
Hits are given with their value; i = inactive; nt = no result given; ! = not active in a repeat.

SMILES	Efflux pump mplx	SUMO Mot1 rescue	ATG4B inhibitor	AI-2 QS modul	V-ATPase pH
CCCCOc1ccc(N2CC(C(=O)NCCc3ccc(OC)c(OC)c3)CC2=O)cc1 (stereo not given)	i	909	i	i	i
Cc1ccc(C(C(=O)NC2CCCCC2)N(CC2CCCO2)C(=O)CNC(=O)c2cccs2)cc1 (stereo not given)	i	i	i	i	i
Cc1ccc(NC2=C(CC(=O)O)C(c3ccccc3)N(c3ccc(C)cc3)C2=O)cc1 (stereo not given)	i	i	i	i	i
O=C(Cc1c[nH]c2ccccc12)N1CCN(S(=O)(=O)c2cccc(Cl)c2Cl)CC1	i	i	i	nt	i
COc1ccc2c(c1)OC13CCCCC1C2C(C(=O)c1ccccc1)C(=O)N3 (stereo not given)	i	i	i	i	20
CC(C#N)(Nc1ccc(Cl)cc1)c1cccnc1 (stereo not given)	i	306	i	i	i
COc1cc(/C=N/O)cc(Cl)c1OC	i	327.8	i	i	i
CC1=C(C(=O)OCCc2ccccc2)C(c2ccsc2)NC(=O)N1C (stereo not given)	i	i	i	i	23
CC(C)(C)C(=O)/C(=C/c1ccncc1)n1cncn1	i	i	i	i	i
CC(C)(C)c1ccc(Oc2ccc(NC(=O)c3ccco3)cn2)cc1	i	i	i	i	i
CN1CCN(C(c2ccc(C(F)(F)F)cc2)c2cc(Cl)c3cccnc3c2O)CC1 (stereo not given)	i	i	nt	-85	nt
O=C(NC1CCN(Cc2ccccc2)CC1)C1COc2ccccc2O1 (stereo not given)	i	273.3	i	i	i
O=[N+]([O-])c1ccc(S(=O)(=O)N2CCN(C3CCN(Cc4ccccc4)CC3)CC2)cc1	i	379	i	i	i
Nc1c(Cl)cc(C2=NCCn3c2c2ccc(C(F)(F)F)cc2[n+]3[O-])cc1Cl	i	i	i	i	i
COc1cc(/C=N/NC(=O)c2cncc(Br)c2)cc([N+](=O)[O-])c1O	i	i	i	-202	i
Cc1cc(C)cc(OCC(=O)OCC(=O)NC2CCCCCC2)c1	i	nt	i	nt	17
COc1cc(NC(=O)C2CC(c3ccccc3Cl)=NO2)cc(OC)c1OC (stereo not given)	i	i	i	i	i
COc1ccc(-n2c3c(cc(C#N)c2=O)C(=O)CCC3)cc1	i	nt	i	i	i
CC(C)CN(C(=O)CCC(=O)OCC(=O)N(C)c1ccccc1)c1c(N)n(CC(C)C)c(=O)[nH]c1=O	i	514.9	i	i	i
C=CCN1CC2(c3ccccc3)CN(CC=C)CC(c3ccccc3)(C1)C2=O	i	i	i	i	i
COc1ccc(/C=C(\NC(=O)c2ccccc2)C(=O)NCc2cccnc2)cc1	i	270	i	i	i
O=C(Cn1ccccc1=O)NCc1ccc(F)cc1	i	i	i	i	i
Oc1ccccc1N1CCN(c2nnnn2-c2ccccc2)CC1	i	439.0	i	i	i
COc1ccccc1-n1cccc1C=O	i	658.7	i	i	i
NC(=S)Nc1cccc2cc3ccccc3cc12	i	i	i	-80.1	i
SMILES	Efflux pump mplx	SUMO Mot1 rescue	ATG4B inhibitor	AI-2 QS modul	V-ATPase pH
CCn1c(SCC(=O)Nc2ccc3c(c2)OCO3)nnc1C(C)C	i	i	i	i	i
C=CCNc1nc(Nc2ccc(-c3nc4ccccc4o3)cc2)nc(N2CCOCC2)n1	i	i	i	i	i
O=C(C1CCCN(S(=O)(=O)c2cc(Cl)ccc2Cl)C1)N1CCCC1 (stereo not given)	i	i	i	i	i
O=c1c2ccccc2nc(/C=C/c2ccc([N+](=O)[O-])o2)n1CCCO	i	i	i	-84.2	i
Cc1ccc(-n2nc3c(c2NC(=O)c2c(-c4ccccc4Cl)noc2C)CSC3)cc1	i	i	43	i	nt
N#C[C@H]1C(O)C(O)c2ccccc2N1C(=O)c1ccccc1 (stereo not given in full)	i	716.3	i	i	i
CCc1c(C)nc2ncnn2c1NC1CCCc2ccccc21 (stereo not given)	i	i	i	i	13
COCCN(C(=O)COc1ccccc1)c1nnc(-c2cccnc2)s1	i	i	i	i	i
COc1cc(C(=O)NCCC(=O)NC(C)CCc2ccccc2)cc(OC)c1OC (stereo not given)	i	i	i	i	i
O=C(NN=C1CCCCCC1)c1ccc2c(c1)OCO2	i	i	i	i	i
Nc1nc(CSc2nc3ccccc3s2)nc(N2CCCCC2)n1	i	nt	i	i	nt
CN(C)c1ccc(/C=N/NC(=O)Cn2nnc3ccccc32)cc1	i	i	i	i	i
COc1ccc(CCC(=O)OCc2csc(CC(=O)Nc3ccc(C)cc3)n2)cc1OC	0.9	i	i	nt	i
CCCCCN(C(=O)CCC(=O)OCCOc1ccccc1Cl)c1c(N)n(CCCC)c(=O)[nH]c1=O	i	i	i	i	i
Oc1ccc(CCc2ccccn2)cc1	nt	nt	nt	nt	i
Cc1ccc(S(=O)(=O)Nc2ccc(C(=O)N3CCOCC3)cc2)cc1	i	i	i	i	i
Cc1ccc(N(C(=O)Cn2nnc(-c3ccccc3)n2)C(C(=O)NC2CCCCC2)c2ccccn2)cc1C (stereo not given)	i	i	i	i	i
Cc1ccc(C(=O)O)cc1NC(=S)NC(=O)c1ccc([N+](=O)[O-])c(C)c1	i	i	i	i	i
COc1cc(CNC(C)(C)CO)cc(Br)c1OCc1ccc(Cl)cc1Cl	i	i	i	i	i
CCOC(=O)C1CCN(CC(O)COC(CC)c2ccccc2)CC1 (stereo not given)	i	308	i	i	i
CN(C)c1nc2ccccc2n(C)c1=O	i	i	i	i	i
CCCCCCCCCCCCCCCC[n+]1ccc(C(N)=O)cc1	i	i	i	nt	i
CCOc1ccc(-c2nnc(SCC(=O)N3CCOCC3)o2)cc1	i	i	i	i	i
COc1cc(/C=N/N2C(=O)CSC2=S)ccc1O	i	i	i	i	i
CC(C)Sc1cc(N2CCCC2)nc(-c2ccccc2)n1	i	nt	i	i	i
CN(C)c1ccc(CNc2ccc3c(c2)ncn3C)cc1	i	i	i	i	nt
COc1ccccc1C1(CC(=O)N2CCOCC2)CCOC(C(C)C)C1 (stereo not given)	i	570	i	i	i

Assay outcomes deposited in PubChem BioAssay by several laboratories.
